PLK1 PBD inh: blocks phosphopeptide binding to human PLK1 polo-box domain | Plk1 PBD binding of FITC phosphopeptide, fluorescence polarization | P53350 | Potency, µM, for the others: max response, negative = inhibition, hits mostly inhibitors | actives 2.8% (n = 360,000); note: series mostly up to about 57 µM; % is set by controls: 0 for no effect and ±100 for the full control effect; nearly all actives have a fitted effect of over 65% in size
VDR inhibitor: inhibitors of human vitamin D receptor; AID 504847; VDR-SRC2-3 peptide fluorescence polarization, 2 h; Potency, µM, for inactives: max response, negative = inhibition, actives largely listed as inhibitors; actives 0.93% (n = 400,000); note: % is set by controls: 0 for no effect and ±100 for the full control effect
Target sequence (P11473 whole entry, looked up): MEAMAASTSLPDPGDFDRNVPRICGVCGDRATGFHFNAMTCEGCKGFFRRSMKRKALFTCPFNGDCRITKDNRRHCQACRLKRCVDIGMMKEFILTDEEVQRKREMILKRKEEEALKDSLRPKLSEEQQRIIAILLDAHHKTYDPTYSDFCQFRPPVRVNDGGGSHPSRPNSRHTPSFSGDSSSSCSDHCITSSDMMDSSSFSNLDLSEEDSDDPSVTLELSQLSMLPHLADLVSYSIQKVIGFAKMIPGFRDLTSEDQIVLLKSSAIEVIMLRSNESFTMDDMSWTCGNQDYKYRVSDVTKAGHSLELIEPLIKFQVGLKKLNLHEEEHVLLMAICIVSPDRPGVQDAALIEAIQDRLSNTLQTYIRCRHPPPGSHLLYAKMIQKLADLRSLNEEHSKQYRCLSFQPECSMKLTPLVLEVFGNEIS
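The screen uses fluorescence polarization to detect compounds that interfere with recruitment of the SRC2-3 coactivator peptide to VDR; plates are read after 2 h at room temperature.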
GLS inhibitor: glutaminase GLS (human) inhibition; actives 0.21% (n = 410,000); O94925; Potency, µM (series often up to 45.5 µM), for inactives: at the top dose activity change, negative = inhibition, actives largely listed as inhibitors; GLS enzymatic activity, qHTS titration; note: % is set by controls: 0 for no effect and ±100 for the full control effect
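Enzyme dispensed in phosphate buffer (45 mM, pH 8.2, 0.02% Tween-20), compounds pinned in, then 1 mM L-glutamine solution and the glutamate oxidase–HRP–Amplex Red mix added; fluorescence read immediately and again after 30 min at room temperature.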
PKM2 activator: PKM2 (human) enzyme activation; Potency, µM (doses to about 57.5 µM), without a hit: top-dose activation, hits mostly activators; P14618; actives 0.34% (n = 260,000); AID 1631; purified PKM2, Kinase-Glo ATP luminescence, activation; response scale: 0% is enzyme alone, no compound; note: % is set by controls: 0 for no effect and ±100 for the full control effect; nearly all actives have a fitted effect of over 55% in size
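hPK-M2, >95% pure; 0.1 mM ADP / 0.5 mM PEP final; imidazole pH7.2 buffer w/ 7 mM MgCl2, 50 mM KCl; 1 h RT; Kinase-Glo lum. Intermediate enzyme activity for dual inhibitor/activator qHTS.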
Mito fusion act: mitochondrial division inhibition or fusion activation; S. cerevisiae fusion-defective mutant growth rescue, CellTiterGlo 48 h; Potency, µM (top dose mostly 46.1 µM), inactives show at the top dose growth rescue (activation), hits mostly activators; actives 0.23% (n = 320,000); note: % of control where 0% means no effect; nearly all actives have a fitted effect of over 45% in size
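Temperature-sensitive fusion-defective S. cerevisiae (e.g. fzo1-1, mgm1-5) were grown with compound in YPEG medium (3% ethanol, 3% glycerol) for 48 hours at 37C. Growth rescue was measured as viability by CellTiterGlo luminescence after 10 minutes at ambient.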
GCN5L2 inh: GCN5L2 (KAT2A) acetyltransferase inhibition; Potency, µM (titrated, usually from 58.9 µM), inactives show top-dose activity change, negative = inhibition, hits mostly inhibitors; actives 0.21% (n = 390,000); Q92830; GCN5L2 HAT assay, ThioGlo1 CoA-SH fluorescence; note: % is set by controls: 0 for no effect and ±100 for the full control effect
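Titration-based screen in which CoA formation is detected via maleimide probe ThioGlo1 (50uM) turning fluorescent on thiol reaction; substrates H3(1-25) 75uM and acetyl-CoA 70uM, GCN5L2 20nM, 20 min incubation at room temperature.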
Numbers without * were called inactive. This is a sample that favours compounds with a hit; in the whole collection about 3.4% have one here. Calls come from the whole dose curve; as a rule, active = well fitted curve in the direction sought with a large enough effect; inconclusive = small, poorly fitted or top-dose-only effect, or another doubt; inactive = no such curve, though single readings can be large; an effect the other way counts as inactive or inconclusive. Potency is the fitted concentration of half-maximal effect.

`O=C(O)CCCn1cc(NC(=O)c2cc(F)c(F)cc2Cl)cn1` gave PLK1 PBD inh 8.4µM*, VDR inhibitor inconclusive, GLS inhibitor inconclusive, PKM2 activator -9%, Mito fusion act 7% and GCN5L2 inh 26%.
Screening Cc1ccc(Sc2c(C)[nH]n(C(C)(C)C)c2=O)cc1 returned PLK1 PBD inh -12%, VDR inhibitor -1%, GLS inhibitor 8%, PKM2 activator 4%, Mito fusion act -6% and GCN5L2 inh -30%.
Screening CC(Oc1cccc(Cl)c1)c1ccnc2nc(/N=C/N(C)C)nn12 (stereo unspecified) returned PLK1 PBD inh -5%, VDR inhibitor 32%, GLS inhibitor 6%, PKM2 activator -3%, Mito fusion act 8% and GCN5L2 inh -2%.
`CCc1nnc(NC(=O)c2nc(S(C)(=O)=O)ncc2Cl)s1` gave VDR inhibitor -15%, GLS inhibitor -5% and GCN5L2 inh -2%.
CCn1nc(C)c(CNC(=O)c2cc(COc3cncc(Cl)c3)on2)c1C was read as PLK1 PBD inh 24µM*, VDR inhibitor inconclusive, GLS inhibitor 8%, Mito fusion act 3% and GCN5L2 inh -4%.
CC(/C=N/NC(=O)CSc1nc2ccccc2n1C)=C\c1ccco1 was read as PLK1 PBD inh -16%, VDR inhibitor -11%, GLS inhibitor -5%, PKM2 activator 5µM*, Mito fusion act -2% and GCN5L2 inh -9%.
`N#Cc1c(-c2ccco2)nc(SCc2ccc(F)cc2)[nH]c1=O` gave PLK1 PBD inh 24µM*, VDR inhibitor -10%, GLS inhibitor 1%, PKM2 activator 1%, Mito fusion act 1% and GCN5L2 inh -8%.
For CN(C(=O)COC(=O)CCC(=O)c1ccc(F)cc1)C1CCCCC1 the results were PLK1 PBD inh -2%, VDR inhibitor -1%, GLS inhibitor 1% and GCN5L2 inh 3%.
Screening CCOC(=O)c1ccc(S(=O)(=O)N2CCC(C(=O)OCC)CC2)cc1 returned PLK1 PBD inh -3%, VDR inhibitor -7%, GLS inhibitor 7%, PKM2 activator -5%, Mito fusion act 1% and GCN5L2 inh -2%.
Cc1nc(COC(=O)c2cc(O)c3ccccc3c2O)cs1 was read as PLK1 PBD inh 21µM*, VDR inhibitor inconclusive, GLS inhibitor 20%, PKM2 activator inconclusive, Mito fusion act -8% and GCN5L2 inh -20%.
NC(=O)NC(=O)c1nccnc1C(=O)O was read as PLK1 PBD inh -12%, VDR inhibitor -18%, GLS inhibitor -3%, PKM2 activator -3%, Mito fusion act 3% and GCN5L2 inh -4%.
`CC(NC(=O)Cn1ccsc1=N)C12CC3CC(CC(C3)C1)C2` (stereo unspecified) gave PLK1 PBD inh 7.5µM*, VDR inhibitor -21%, GLS inhibitor inconclusive, PKM2 activator -22%, Mito fusion act 2% and GCN5L2 inh -2%.
O=C(O)c1ccccc1-c1c2ccc(=O)cc-2oc2cc(O)ccc12 was read as VDR inhibitor 2%, GLS inhibitor 20% and GCN5L2 inh inconclusive.
Screening Clc1ccc(-c2nnc(-c3ccco3)nc2N2CCCCC2)cc1 returned PLK1 PBD inh inconclusive, VDR inhibitor -5%, GLS inhibitor -6%, PKM2 activator -12%, Mito fusion act 11µM* and GCN5L2 inh -20%.
